A word on the inhibition: it is the relative decrease from the control value, in per cent.

The whole screen tested about 290,000 compounds, of which about 3,000 (1%) were called active. The list comes from a sample in which actives are over-represented; it also holds similar structures and randomly drawn compounds. A number with no mark means an inactive call. Cut-off read from the data, not from the text of the source: active = inhibition mostly above about 36% (no sharp cut-off); inactive = mostly below about 34%.

The text below walks through data of PubChem BioAssay AID1578 (Sanford-Burnham Center for Chemical Genomics, 2009).

The nature of the assay: NOD1 signaling inhibitors, primary screen, cell-based, luminescence, uHTS (AID 1578).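 Note: HEK-293T reporter cells stimulated with the NOD1 agonist gamma-tri-DAP.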 The conditions noted are these: NOD1-driven NF-kB luciferase reporter cells, at 4 µM, active compounds read high.
For the compound `CC(C)Oc1ccc(CCN)cc1Cl`, the inhibition is -19.6%.

As for `CC12CC[C@H]3[C@@H](CCC4(O)C[C@H](O)CCC34/C=N/NC(=O)c3ccc(O)cc3)C1(O)CCC2C1=CC(=O)OC1` (some centres not stated), the inhibition was -7.5%.

As for `CC(C)(C)c1cc([N+](=O)[O-])cc(C(C)(C)C)c1O`, the inhibition is 67.8% (active).

As to `Cc1ccc(C)c(NP(=O)(Oc2ccccc2)Oc2ccccc2)c1`, the inhibition was 48.1% (active).

Turning to `CC/C(=N\NC(=O)c1ccccc1)c1c(O)n(Cc2ccccc2)c(=O)[nH]c1=O`, the inhibition is 12.5%.

`COc1cccc(Oc2coc3cc(OC(=O)N(C)C)ccc3c2=O)c1`: the inhibition is 6.2%.

Regarding `O=C(CCCc1ccccc1)NCCc1cnc[nH]1`, the inhibition was -15.9%.

Take `Cc1cccc(N2C(=O)NC(=O)C3(Cc4cc(C)ccc4N(C)C3)C2=O)c1` (configuration not stated): the inhibition was 11%.

`c1ccc2c(c1)CNc1ccccc1O2`: the inhibition was -9%.

In the case of `CC(C)(C)NC(=S)/N=C(\N)N[N+](=O)[O-]`, the inhibition was -21.7%.

For the compound `COC(=O)C1=Nc2ccccc2/C1=C\c1c(O)n(-c2ccc(Br)cc2)c(=O)[nH]c1=O`, the inhibition is 56.2%.

With `CC12CC[C@H]3[C@@H](CCC4(O)C[C@H](O)CCC34/C=N/NC(=O)c3ccccc3F)C1(O)CCC2C1=CC(=O)OC1` (some centres not stated), the inhibition is -9.8%.

As to `O=P(Nc1ccccc1)(Nc1ccccc1)Oc1ccccc1`, the inhibition was -0.3%.

Consider `O=c1[nH]c(=O)n(Cc2ccccc2Cl)c(O)c1/C=C1/C=CC=N1`, for which the inhibition is 47.1% (active).

Take `CC(C)c1ccc(NC(=O)CCNC(=O)N2C[C@H]3C[C@@H](C2)c2cccc(=O)n2C3)cc1`: the inhibition is -6.2%.

On to `COc1ccc(-n2nc(C(=O)NCC(=O)N3CCC4(CC3)OCCO4)c3ccccc3c2=O)cc1`, for which the inhibition is -47.4%.

For the compound `CN1CCC(c2c[nH]c3ccccc23)C1` (configuration not stated), the inhibition is 34.9% (active).

For the compound `CC1CCC(C(C)C)C(OP(N)(=O)c2ccccc2)C1` (configuration not stated), the inhibition is 12.7%.

On to `O=C(CN1CC=C(c2ccccc2)CC1)Nc1c(Cl)cccc1Cl`, for which the inhibition was 30.6%.

Regarding `COC(=O)[C@@H]1[C@@H](C(=O)OC)C2(c3ccccc3-c3ccccc32)N(c2ccc(Cl)cc2)N1C#N`, the inhibition was -7.2%.

On to `O=[N+]([O-])c1ccc(NCc2ccc(Cl)cc2)c2ccncc12`, for which the inhibition was 37% (active).

For `Cc1ccc(Cn2nc(C)c(C=O)c2Cl)cc1`, the inhibition was -42.4%.

Turning to `COc1ccccc1OCCCn1cc(C(=O)c2ccco2)c2ccccc21`, the inhibition was 3.3%.

Turning to `CC(C)Sc1nnc([C@@H](N)Cc2c[nH]c3ccccc23)o1`, the inhibition is -2.5%.

For the compound `C[C@H]1O[C@@H](OC2CC[C@]3(C=O)[C@H]4CC[C@]5(C)[C@@H](C6=CC(=O)OC6)CC[C@]5(O)[C@@H]4CC[C@]3(O)C2)CC2OC(C)(C)OC21` (some centres not stated), the inhibition was 89.2% (active).

Turning to `CNS(=O)(=O)c1ccc(N=Cc2c(O)n(-c3cccc(C)c3)c(=O)[nH]c2=O)cc1`, the inhibition is -26.7%.

On to `CC(C)[C@]12O[C@H]1[C@@H]1O[C@]13[C@]1(O[C@H]1C[C@H]1C4=C(CC[C@@]13C)C(=O)OC4)[C@@H]2O`, for which the inhibition is 107% (active).

As to `O=[N+]([O-])c1ccc(NC2CCN(Cc3ccccc3)CC2)c2ccncc12`, the inhibition was -6.9%.

As to `CN(C)CC1CSCCC1(O)c1ccccc1` (configuration not stated), the inhibition was -5.3%.

On to `C/C(=N\N1CCCCCC1)c1c(O)n(C)c(=O)n(C)c1=O`, for which the inhibition was -4.6%.

With `COc1cc2c(cc1OC)-c1c3c(cc4c1[C@@H](C2)N(C)CC4)OCO3`, the inhibition was -23.9%.

With `O=C(CCc1ccc(O)cc1)N1C[C@H]2C[C@@H](C1)c1cccc(=O)n1C2`, the inhibition was 9.1%.

For the compound `COc1ccc(CC2(CCc3ccncc3)C(=O)NC(=O)NC2=O)cc1`, the inhibition is -26.1%.

As for `O=c1[nH]c(=O)n(-c2ccccc2)c(O)c1/C=C1/C(c2ccccc2)=Nc2ccccc21`, the inhibition was 81.6% (active).

As to `O=C(Nc1ccc(C(F)(F)F)cc1)c1cccn(Cc2ccc3c(c2)OC(F)(F)O3)c1=O`, the inhibition is 59.7% (active).

As to `Cc1c(N=Nc2c(O)[nH]c(=S)[nH]c2=O)c(=O)n(-c2ccccc2)n1C`, the inhibition was 12.7%.

With `COc1ccc(Cl)cc1C(=O)C1CCCN(Cc2cnc(C)s2)C1` (configuration not stated), the inhibition is -27.2%.

As for `Cc1ccc(-c2nc3ccccc3c(=O)n2-c2ccncc2)cc1`, the inhibition is -34.6%.

Turning to `C=C(CO)CC1CC(O)[C@]2(C)OC3CC4OC5C[C@]6(C)O[C@]7(C)CCC8OC9C[C@]%10(C)OC%11C(C)=CC(=O)OC%11CC%10OC9C[C@@H](C)C8OC7CC6O[C@]5(C)C/C=C\C4OC3CC2O1` (some centres not stated), the inhibition is -6.2%.

Consider `O=C(Nc1ccccc1)c1cccn(Cc2ccccc2)c1=O`, for which the inhibition is 23%.

Take `COc1ccc(CC(=O)N2C[C@H]3C[C@@H](C2)c2cccc(=O)n2C3)cc1`: the inhibition was 24.2%.

Turning to `C=CCn1c(O)c(/C=C2/C=CC=N2)c(=O)[nH]c1=O`, the inhibition was -27.6%.

Consider `CCC(=NCCCn1ccnc1)c1c(O)n(-c2ccc(OC)cc2)c(=O)[nH]c1=O`, for which the inhibition is -8.6%.

Consider `O=C(COc1ccccc1)NCCc1cnc[nH]1`, for which the inhibition is 3.5%.

In the case of `CN1CCN(Cc2cc(C(C)(C)C)c(O)c(C(C)(C)C)c2)CC1`, the inhibition is 16.1%.

Turning to `Cc1ccc(CN(Cc2ccccc2)C(=S)NCC(=O)N2CCC3(CC2)OCCO3)o1`, the inhibition was -33.5%.

Take `Cc1ccc(OCC(=O)N2CCN(C3CCC(c4ccccc4)CC3)CC2)cc1` (configuration not stated): the inhibition is -32.4%.

In the case of `O=c1cccc2n1CC1CC2CN(Cc2c(Cl)cccc2Cl)C1` (configuration not stated), the inhibition was 14%.

Take `Fc1cccc(CN2CCN(c3ccc(Cl)cc3)CC2)c1`: the inhibition is -10.4%.

`C=C(CC1CC(O)[C@]2(C)OC3CC4OC5C[C@]6(C)O[C@]7(C)CCC8OC9C[C@]%10(C)OC%11C(C)=CC(=O)OC%11CC%10OC9C[C@@H](C)C8OC7CC6O[C@]5(C)C/C=C\C4OC3CC2O1)C(=O)O` (some centres not stated): the inhibition is -18.2%.

Regarding `O=c1[nH]c(=S)n(C2CC2)c(O)c1C=NCC1CCCO1` (configuration not stated), the inhibition is -13.4%.

With `Cc1[nH]c2ccccc2c1C(=O)C(=O)N1CCC2(CC1)OCCO2`, the inhibition was -23.7%.
